In PubChem BioAssay (Tox21) one finds Potency and outcome data, which are given here for eight compounds.

Assay [1] can be described thus: qHTS assay to identify small molecule antagonists of the estrogen related receptor (ERR) signaling pathway from Tox21 library - cell viability counter screen (AID 1224834). Further: nearly all actives have a fitted effect of over 30% in size. Further: potency means the concentration at half of the fitted maximal effect. To be noted: ERR reporter cells viability, CellTiter-Fluor, 17.5 h; series mostly up to 92.4 µM. A digest of the protocol:
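ERR cells, 2,000/well; 6 h settle at 37 C/5% CO2; pin-tool compound transfer in DMSO; 17.5 h at 37 C; CellTiter-Fluor, 30 min; fluorescence intensity.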
(In general: In qHTS, concentration-response curves come from the screen itself.)

The target of assay [2] is Luciferin 4-monooxygenase (Photinus pyralis) (UniProt P08659). Put plainly: qHTS assay to identify small molecule inhibitors of firefly luciferase (AID 1224835). Further: nearly all actives have a fitted effect of over 25% in size. The settings on record: purified P. pyralis luciferase, luminescence inhibition; series mostly up to 115 µM. A digest of the protocol:
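Inhibition of purified Photinus luciferase is measured by luminescence. Substrate levels (D-luciferin, ATP) sit at their KM values. Each compound is tested in a concentration series.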

A short description of assay [3]: qHTS assay to identify small molecule agonists of the constitutive androstane receptor (CAR) signaling pathway - cell viability counter screen (AID 1224836). Further: nearly all actives have a fitted effect of over 45% in size. Further: potency means the concentration at half of the fitted maximal effect. To be noted: HepG2-CYP2B6-hCAR viability, CellTiter-Fluor, 23 h, PK11195 added to every well; series mostly up to 92.4 µM. In outline: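 HepG2 cells stably carrying hCAR and a CYP2B6-2.2kb reporter; 15-concentration compounds plus PK11195 (final 0.75 uM), 23 hr at 37 C/5% CO2. Viability read by CellTiter-Fluor fluorescence.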

Assay [4] in a line: qHTS assay to identify small molecule antagonists of the constitutive androstane receptor (CAR) signaling pathway - cell viability counter screen (AID 1224837). Further: nearly all actives have a fitted effect of over 45% in size. Further: potency means the concentration at half of the fitted maximal effect. To be noted: HepG2-CYP2B6-hCAR viability, CellTiter-Fluor, 23 h, co-treated with 50 nM CITCO; series mostly up to 92.4 µM. In outline: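 Viability was measured with CellTiter-Fluor in a HepG2 line carrying stably transfected hCAR and a CYP2B6-2.2kb construct. Cells were exposed for 23 hr at 37 C to 15 compound concentrations with 50 nM CITCO as agonist.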

Assay [5] concerns the target Nuclear receptor subfamily 1 group I member 3 (Homo sapiens) (UniProt Q14994). As to the kind of experiment: qHTS assay to identify small molecule agonists of the constitutive androstane receptor (CAR) signaling pathway (AID 1224839). Further: nearly all actives have a fitted effect of over 15% in size. The settings on record: HepG2 hCAR CYP2B6-luciferase, agonist mode, 24 h; series mostly up to 92.4 µM. A digest of the protocol: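 HepG2 cells stably co-transfected with hCAR and a CYP2B6-2.2kb luciferase reporter; compounds at 15 concentrations with 0.75 uM PK11195 present. After 24 hr at 37 C, luciferase read by ONE-Glo luminescence.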

Assay [6] is described as follows: qHTS assay to identify small molecule antagonists of the estrogen related receptor signaling pathway with the pleiotropic PPARgamma coactivator (PGC) from Tox21 10K library - cell viability counter screen (AID 1224840; active means well fitted cell-killing curve with a large enough effect in the repeat runs, not every such curve was filed as active; further: nearly all actives have a fitted effect of over 40% in size). To be noted: PGC/ERR reporter cells viability, CellTiter-Fluor, 17.5 h; series mostly up to 92.4 µM. In outline: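 Multiplexed viability counter screen in the PGC/ERR cell line: cells treated with DMSO-dissolved compounds for 17.5 hours at 37 C, then viability measured as CellTiter-Fluor fluorescence.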

Assay [7] deals with Thyrotropin receptor (Homo sapiens) (UniProt P16473). Put plainly: qHTS assay to identify small molecule agonists of the thyroid stimulating hormone receptor (TSHR) signaling pathway (AID 1224843; calls by dose curve; further: nearly all actives have a fitted effect of over 45% in size). To be noted: TSHR-HEK293 cells, cAMP HTRF, agonist mode, 30 min; series mostly up to 92.4 µM. In outline:
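Agonist activity read as cAMP rise via d2/cryptate HTRF competition, 1 h room-temperature detection, in HEK293 cells expressing TSHR. Fifteen-point titrations, each run in triplicate, with a 30 min room-temperature incubation beforehand.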

The nature of assay [8]: qHTS assay to identify small molecule agonists of the hypoxia (HIF-1) signaling pathway - cell viability counter screen (AID 1224844; calls by dose curve; further: nearly all actives have a fitted effect of over 50% in size). The settings on record: HRE-bla ME-180 viability, CellTiter-Glo luminescence, 17 h; series mostly up to 76.8 µM. A digest of the protocol: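 Cytotoxicity was measured in parallel with the HRE-driven beta-lactamase readout: after 17 hrs of compound exposure at 37C, HRE-bla ME-180 cells received CellTiter-Glo and luminescence was recorded 30 min later.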

The nature of assay [9]: qHTS assay to identify small molecule agonists of H2AX (AID 1224845; active means well fitted activation curve with a large enough effect in the signal ratio in the repeat runs, not every such curve was filed as active; the % refers to the signal ratio). The settings on record: CHO-K1 phospho-H2AX Ser139 HTRF, 3 h; series mostly up to 154 µM. A digest of the protocol:
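Phospho-H2AX Ser139 measured by HTRF (ex 320 nm; em 665 and 620 nm) after 24 hr antibody incubation. Compounds, 15 concentrations, 0.76% DMSO, were applied to CHO-K1 cells for 3hr at 37C before lysis.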

The nature of assay [10]: qHTS assay to identify small molecule agonists of the hypoxia (HIF-1) signaling pathway (AID 1224846; active means well fitted activation curve with a large enough effect in the signal ratio in the repeat runs, not every such curve was filed as active; the % refers to the signal ratio). The settings on record: HRE-bla ME-180 cells, beta-lactamase ratio, 17 h; series mostly up to 76.8 µM. In outline: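 Compounds from the Tox21 10K library, dissolved in DMSO, are tested for induction of a hypoxia response element–controlled beta-lactamase reporter in ME-180 cells. Exposure lasts 17 hrs at 37C after a 5 hr settling period, followed by CCF4-AM FRET substrate.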

A short description of assay [11]: qHTS assay to identify small molecule agonists of H2AX - cell viability counter screen (AID 1224847; calls by dose curve;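 further: wild-type CHO-K1 cells; top concentration of the series differs between compounds; nearly all actives have a fitted effect of over 30% in size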). To be noted: CHO-K1 viability, CellTiter-Glo luminescence, 3 h; series mostly up to 154 µM. A digest of the protocol:
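CHO-K1 cells plated overnight at 37C, then exposed 3 h at 37C to compounds at 15 concentrations (0.76% DMSO final). Viability by CellTiter-Glo luminescence after 30 min at room temperature.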

Assay [12] is described as follows: qHTS RealTime-Glo MT Cell Viability Assay in HepG2 cells - 24 hour (AID 1224867). Further: nearly all actives have a fitted effect of over 50% in size. Further: potency means the concentration at half of the fitted maximal effect. The settings on record: RealTime-Glo luminescence; series mostly up to 76.8 µM. In outline: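 HepG2 cells were seeded at 600 cells/well together with NanoLuc luciferase and a cell-permeant prosubstrate, preincubated 5 h at 37 C/5% CO2, then pin-dosed with compounds in DMSO. Nonlytic luminescence from viable cells was read at each time point.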

A short description of assay [13]: qHTS RealTime-Glo MT Cell Viability Assay in HEK293 cells - 32 hour (AID 1224868). Further: top concentration of the series differs between compounds; nearly all actives have a fitted effect of over 50% in size. To be noted: RealTime-Glo luminescence; series mostly up to 76.8 µM. In outline: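 HEK293 cells were seeded at 600 cells/well together with NanoLuc luciferase and cell-permeant prosubstrate, preincubated 5 h at 37 C/5% CO2, then given compound in DMSO by pintool. Luminescence from viable-cell prosubstrate reduction was read repeatedly over 40 h.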

A short description of assay [14]: A CellTox Green Cytotoxicity Assay to monitor cytotoxicity in HEK293 cells - 0 hour (AID 1224869). Further: nearly all actives have a fitted effect of over 50% in size. To be noted: CellTox Green fluorescence; series mostly up to 76.8 µM. In outline:
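Cells (HEK293, 600/well) and dye reagent are dispensed together. After 5 h at 37 C, 23 nL compound is pinned in. Plates stay at 37 C for 40 h with fluorescence read at 0h, 8h, 16h, 24h, 32h and 40h.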

Assay [15] deals with Nuclear receptor subfamily 1 group I member 3 (Homo sapiens) (UniProt Q14994). Put plainly: qHTS assay to identify small molecule antagonists of the constitutive androstane receptor (CAR) signaling pathway (AID 1224838).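 Further: HepG2 cells stably expressing hCAR with CYP2B6 luciferase reporter stimulated by CITCO; nearly all actives have a fitted effect of over 40% in size.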 Further: potency means the concentration at half of the fitted maximal effect. To be noted: HepG2-CYP2B6-hCAR luciferase, CITCO-stimulated, 24 h; series mostly up to 92.4 µM. A digest of the protocol:
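Antagonist mode used CITCO at a final 50 nM to activate CAR in human hepatoma HepG2 cells carrying stable hCAR and a 2.2 kb CYP2B6 promoter-luciferase construct. Compounds were tested at 15 concentrations over 24 h, with luminescence as the end point.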

The nature of assay [16]: qHTS assay to identify small molecule antagonists of the estrogen related receptor signaling pathway with the pleiotropic PPARgamma coactivator (PGC) from Tox21 10K library (AID 1224841; call rule not given here). The settings on record: PGC/ERR reporter cell line, ONE-Glo luciferase, 18 h; series mostly up to 92.4 µM. In outline: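 Steps: plate 2,000 PGC/ERR cells per well; incubate 6 h at 37 C with 5% CO2; transfer compounds from DMSO stocks by pin tool; incubate 18 h at 37 C; add One-Glo; measure luminescence 30 min later.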

Assay [17] in a line: qHTS assay to identify small molecule agonists of the estrogen related receptor signaling pathway with the pleiotropic PPARgamma coactivator (PGC) from Tox21 10K library (AID 1224842). Further: nearly all actives have a fitted effect of over 15% in size. To be noted: PGC/ERR reporter cell line, luciferase ONE-Glo, 18 h; series mostly up to 92.4 µM. In outline: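 Luminescence from One-Glo (30 min, room temperature) measured after PGC/ERR cells had 18 h at 37 C with pinned compound (23 nL in DMSO). Cells had been seeded at 2,000 per well and pre-incubated 6 h.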

Assay [18] is described as follows: qHTS assay to identify small molecule antagonists of the estrogen related receptor (ERR) signaling pathway from Tox21 library (AID 1224848). The settings on record: ERR reporter cell line, luciferase antagonist mode, 18 h; series mostly up to 92.4 µM. In outline:
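Luciferase luminescence (ONE-Glo, 30 min room temperature) was the read-out. Cells of the NTP-supplied ERR line, 2,000 per well, were given 6 h at 37 C before compound addition in DMSO and 18 h exposure at 37 C.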

Each structure is given as a SMILES string. Values without a mark were called inactive. Inconclusive results are not listed. Calls of active or inactive are those of the source. Unless noted, the call rests on the fitted dose curve; in most records, active means well fitted curve in the direction sought with a large enough effect in the repeat runs; inconclusive means weak or mixed curves; inactive means no such curve, though single readings can be large; an effect the other way counts as inactive or inconclusive.

Sequence of Nuclear receptor subfamily 1 group I member 3 (Homo sapiens) (Q14994 whole entry, looked up): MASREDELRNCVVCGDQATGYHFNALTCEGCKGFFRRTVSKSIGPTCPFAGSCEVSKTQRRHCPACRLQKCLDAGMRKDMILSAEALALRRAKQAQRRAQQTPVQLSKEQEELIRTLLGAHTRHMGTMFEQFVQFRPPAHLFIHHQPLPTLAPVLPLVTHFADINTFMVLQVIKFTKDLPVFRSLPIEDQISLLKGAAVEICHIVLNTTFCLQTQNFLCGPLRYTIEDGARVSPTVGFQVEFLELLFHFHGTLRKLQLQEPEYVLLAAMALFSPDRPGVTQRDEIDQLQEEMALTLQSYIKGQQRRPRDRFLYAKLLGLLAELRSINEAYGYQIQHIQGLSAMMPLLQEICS
Sequence of Thyrotropin receptor (Homo sapiens) (P16473 whole entry, looked up): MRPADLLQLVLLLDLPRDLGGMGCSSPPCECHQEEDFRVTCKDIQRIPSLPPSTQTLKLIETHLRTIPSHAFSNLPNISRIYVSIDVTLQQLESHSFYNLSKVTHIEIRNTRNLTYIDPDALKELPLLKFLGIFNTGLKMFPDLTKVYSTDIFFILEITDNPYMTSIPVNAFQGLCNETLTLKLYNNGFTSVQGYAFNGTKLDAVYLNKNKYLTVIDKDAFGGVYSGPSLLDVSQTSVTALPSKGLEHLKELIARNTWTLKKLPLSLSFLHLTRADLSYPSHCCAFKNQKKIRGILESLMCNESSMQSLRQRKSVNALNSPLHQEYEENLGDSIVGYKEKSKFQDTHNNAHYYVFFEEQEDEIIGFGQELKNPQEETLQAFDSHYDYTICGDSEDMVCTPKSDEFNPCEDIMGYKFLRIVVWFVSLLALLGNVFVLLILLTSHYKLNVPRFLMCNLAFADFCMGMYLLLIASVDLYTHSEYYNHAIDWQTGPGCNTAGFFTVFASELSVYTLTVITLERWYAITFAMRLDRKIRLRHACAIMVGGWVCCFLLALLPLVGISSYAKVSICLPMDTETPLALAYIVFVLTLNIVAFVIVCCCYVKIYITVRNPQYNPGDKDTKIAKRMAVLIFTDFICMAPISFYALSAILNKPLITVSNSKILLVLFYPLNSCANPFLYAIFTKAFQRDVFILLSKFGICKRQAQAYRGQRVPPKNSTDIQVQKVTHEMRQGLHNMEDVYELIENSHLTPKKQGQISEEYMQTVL
Sequence of Luciferin 4-monooxygenase (Photinus pyralis) (P08659 whole entry, looked up): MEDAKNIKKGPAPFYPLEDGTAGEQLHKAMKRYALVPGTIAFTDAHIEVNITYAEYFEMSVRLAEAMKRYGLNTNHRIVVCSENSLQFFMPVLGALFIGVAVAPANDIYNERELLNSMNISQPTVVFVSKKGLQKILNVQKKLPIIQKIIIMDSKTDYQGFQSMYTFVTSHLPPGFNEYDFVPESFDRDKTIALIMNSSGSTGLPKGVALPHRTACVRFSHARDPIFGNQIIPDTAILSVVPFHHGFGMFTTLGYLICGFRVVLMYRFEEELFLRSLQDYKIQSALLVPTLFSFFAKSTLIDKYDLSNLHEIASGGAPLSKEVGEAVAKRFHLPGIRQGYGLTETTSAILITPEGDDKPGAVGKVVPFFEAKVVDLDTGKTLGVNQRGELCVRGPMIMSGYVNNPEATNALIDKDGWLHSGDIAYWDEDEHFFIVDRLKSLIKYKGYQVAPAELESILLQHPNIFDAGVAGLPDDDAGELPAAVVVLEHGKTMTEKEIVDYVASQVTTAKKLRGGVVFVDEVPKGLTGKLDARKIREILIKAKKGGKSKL

`Cc1ccnc2ccccc12`: the Potency entry in [1], in assay [2], in [3], in [4], in assay [5] and in assay [6] was “inactive” each time. For the same compound, the Potency result in assay [7], in assay [8], in assay [9], in assay [11], in assay [12] and in assay [13] was “inactive” in each case. The Potency entry in assay [14] is “inactive”. In [10], the result was inactive.

`O=C(N/N=C/c1ccc([N+](=O)[O-])o1)c1ccc(O)cc1`: the Potency in [1] is 13.3 µM (active); in assay [3], 9.44 µM (active); in assay [4], 8.41 µM (active); in assay [15], 8.41 µM (active). Further, the Potency result in assay [2], in assay [5], in assay [6], in assay [8], in [11] and in assay [14] was “inactive” in each case.

As for `C=CC(C)=CCC=C(C)C`, the Potency result in assay [1], in [2], in assay [3], in assay [4], in assay [15] and in [5] was “inactive” each time. Besides, the Potency entry in assay [6], in assay [8], in assay [9], in assay [12], in assay [13] and in assay [14] was “inactive” throughout.

`CCCCCCOC(=O)CCCCCCCC(=O)OCCCCCC`: the Potency result in [1], in assay [2], in [3], in assay [4], in assay [5] and in assay [6] was “inactive” in each case. For the same compound, the Potency result in assay [7], in assay [8], in assay [9], in assay [12], in assay [13] and in assay [14] was “inactive” each time. Also, the outcome in assay [10] was inactive.

For `C[N+](C)(C)CCOC(N)=O`, the Potency entry in [1], in assay [2], in assay [3], in assay [4], in [15] and in assay [5] was “inactive” throughout. For the same compound, the Potency entry in [6], in assay [8], in assay [9], in [12] and in assay [13] was “inactive” each time.

Consider `CCCCCCCC/C=C\CCCCCCCC(=O)OC(CO)CO`, for which the Potency result in assay [1], in assay [2], in assay [3], in assay [4], in assay [5] and in assay [6] was “inactive” each time. Also, the Potency result in [8], in [9], in [12] and in assay [13] was “inactive” throughout.

Take `O=C(CCCCCCCCC#CI)Oc1ccccc1`: the Potency entry in assay [1], in [2], in assay [3], in assay [4], in [5] and in [6] was “inactive” in each case. Also, the Potency result in assay [7], in assay [8], in [9], in assay [11] and in [14] was “inactive” in each case. Further, in assay [10], the outcome was inactive. The Potency in [12] is 6.01 µM (active).

For `C[C@]12CCC(=O)C=C1C=C[C@@H]1[C@@H]2CC[C@@]2(C)[C@H]1CC[C@@]21CCC(=O)O1`, the Potency entry in assay [1], in [2], in [3], in assay [4], in [5] and in [6] was “inactive” in each case. Besides, the Potency result in [16], in assay [17], in [7], in assay [8], in [9] and in assay [11] was “inactive” throughout. Besides, the Potency entry in assay [12], in assay [13] and in [14] was “inactive” throughout. Further, in assay [10], the result was inactive. Further, in assay [18], the Potency is 23.7 µM (active).
